Measured values taken from PubChem BioAssay.

target: Concanavalin-A (Canavalia ensiformis) (UniProt P02866); assay: compounds binding concanavalin A lectin – biochemical, small-molecule microarray, Alexa647 label, 635 nm, artefact control for SMM control protein annotation, primary screen (AID 1127); conditions: ConA-A647 binding fluorescence, higher = more signal;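 further: z combines 667 nm emission intensity with signal-to-noise across three replicate slides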
Sequence (P02866 whole entry, looked up): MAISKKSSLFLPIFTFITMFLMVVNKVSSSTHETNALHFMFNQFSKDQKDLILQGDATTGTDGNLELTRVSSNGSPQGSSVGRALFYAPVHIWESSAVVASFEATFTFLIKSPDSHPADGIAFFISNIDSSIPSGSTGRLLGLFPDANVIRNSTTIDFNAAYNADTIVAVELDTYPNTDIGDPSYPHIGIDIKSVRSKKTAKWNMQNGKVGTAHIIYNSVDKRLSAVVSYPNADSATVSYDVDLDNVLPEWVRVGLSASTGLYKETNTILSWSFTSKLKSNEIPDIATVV

Row | SMILES | composite z-score
1 | CC(C)CCN1CCc2nc(COc3ccccc3)c3c(c2C1)CO[C@@H](C)C3 | 0.432
2 | O=C(NN=C1C[C@@H](O)[C@@H](O)[C@@H]2[C@@H]3C(=O)N(Cc4ccccc4)C(=O)[C@@H]3CC[C@@H]12)OCc1ccccc1 | -0.292
3 | CO[C@@H]1COC(=O)[C@@H](C)COC(=O)[C@@H](C)NC(=O)CC=C[C@@H]1C | -0.988
4 | CO[C@@H]1COC(=O)CC=C[C@@H](C)[C@@H]2C=C[C@H](O)[C@@H](COC(=O)CC=C[C@H]1C)O2 | -0.629
5 | COC(=O)[C@@H]1CC[C@H](C)[C@@H](c2ccc(C)cc2)N1C(=O)c1ccc(C=NO[C@H](C)c2cn([C@H](CO)Cc3ccccc3)nn2)cc1 | 0.653
6 | CCC=CCCC(OC(=O)c1ccc(Br)cc1)C1=CCCCC1=O (stereo unspecified) | -0.297
7 | CO[C@H]1COC(=O)[C@@H](C)COC(=O)[C@H](COCc2ccccc2)NC(=O)CC=C[C@H]1C | -3.77
8 | CCOC(=O)CCN1C(=O)[C@H]2[C@H]3[C@H](O)[C@H](O)CC(=NOCC(C)C)[C@H]3CC[C@H]2C1=O | 0.0589
9 | C#CCCCON=C1C[C@@H](O)[C@@H](O)[C@@H]2[C@@H]3C(=O)N(CC)C(=O)[C@@H]3CC[C@@H]12 | 0.433
10 | CON=C1[C@H]2CCn3c(=O)n(-c4ccccc4)c(=O)n3[C@H]2[C@H](O)[C@@H]2O[C@H]12 | 0.217
11 | CC(C)=CCCC(C)=CCON=C1C[C@@H](O)[C@@H](O)[C@@H]2[C@@H]3C(=O)N(C(C)(C)C)C(=O)[C@@H]3CC[C@@H]12 | 0.411
12 | CC(C)(C)N1C(=O)[C@H]2[C@H]3[C@H](O)[C@H](O)CC(=O)[C@@H]3CC[C@H]2C1=O | 0.395
13 | CC(=O)OC[C@H]1O[C@H](CC=NO[C@H](C)c2cn([C@H](CO)Cc3ccccc3)nn2)C=C[C@@H]1OC(C)=O | 0.597
14 | C=Cc1ccc([C@H]2N[C@H](C(=O)O)CC[C@@H]2C)cc1 | -0.437
15 | O=C(C=Cc1ccc2c(c1)OCO2)c1ccc(F)cc1 | 0.108
16 | C[C@@H]1CC[C@H]2C(=O)O[C@@H](Cc3ccccc3)CN2[C@H]1c1ccc(Br)cc1 | 0.266
17 | C=CC1=C[C@H](O)[C@@H]2O[C@@H]2C12OCCCO2 | 0.337
18 | CCN1C(=O)[C@H]2[C@H]3[C@H](O)[C@H](O)CC(=NO[C@@H](C)c4cn([C@H](CO)Cc5ccccc5)nn4)[C@@H]3CC[C@H]2C1=O | 0.941

Row | SMILES | composite z-score
19 | CCOC(=O)[C@H](Cc1ccccc1)NC(=O)CCC1CC(OC(=O)NCc2ccc3c(c2)OCO3)CC2(CCCC(COC(=O)NCCC(C)C)O2)O1 (stereo partly specified) | 1.11
20 | O=C1[C@H]2[C@H]3[C@H](O)[C@H](O)CC(=NOC[C@@H](O)COCc4ccco4)[C@H]3CC[C@H]2C(=O)N1C[C@@H]1CCCO1 | -0.294
21 | CC(C)=NO[C@H](C)c1cn([C@H](CO)Cc2ccccc2)nn1 | 1.1
22 | O=C1CCCC=C1C(O)CCCCBr (stereo unspecified) | 1.09
23 | COC(=O)CC=C[C@@H](C)[C@@H](C=NOC[C@@H](O)[C@H]1O[C@@H]2OC(C)(C)O[C@@H]2[C@H]1O)NS(=O)(=O)c1ccc(C)cc1 | -0.137
24 | CCOC(=O)[C@H](Cc1ccccc1)NC(=O)CCC1CC(OC(=O)NCCc2ccc(F)cc2)CC2(CCCC(COC(=O)NCc3ccccc3)O2)O1 (stereo partly specified) | 0.477
25 | COC(=O)CC=C[C@@H](C)[C@@H](C=NOC(C)CN1CCCc2nc(C)c(C)cc21)OC (stereo partly specified) | 0.458
26 | O=C1CCCC=C1C(O)CCOC(c1ccccc1)(c1ccccc1)c1ccccc1 (stereo unspecified) | -0.542
27 | C[C@@H]1C=CCC(=O)OC[C@H]2O[C@@H](C=C[C@@H]2O)[C@H](C)C=CCC(=O)OC1 | -1.65
28 | CO[C@@H]1C=CCC(=O)N[C@@H](C)C(=O)OC[C@@H](OC)[C@H](C)CCCC(=O)OC[C@H]1C | -0.997
29 | Cc1ccc(S(=O)(=O)OC[C@H]2CN3[C@H](c4ccc(Br)cc4)[C@@H](C)CC[C@H]3C(=O)O2)cc1 | 0.818
30 | CC(C)=CCCC(C)=CCON=C1C[C@@H](O)[C@@H](O)[C@@H]2[C@@H]3C(=O)N(C4CCCCC4)C(=O)[C@@H]3CC[C@@H]12 | 0.124
31 | O=C1C=C[C@@H](O)[C@@H]2[C@@H]3C(=O)N(C[C@@H]4CCCO4)C(=O)[C@@H]3CC[C@@H]12 | 0.332
32 | CCOC(=O)[C@H](CC(C)C)NC(=O)CCC1CC(OC(=O)NCc2cccc3ccccc23)CC2(CCCC(COC(=O)NCCCN3CCCC3=O)O2)O1 (stereo partly specified) | 0.832
33 | Cc1ccc(S(=O)(=O)N[C@H]2COC(=O)CC=C[C@@H](C)COC(=O)CC=C[C@@H]2C)cc1 | -0.351
34 | Cn1c(=O)n2n(c1=O)[C@H]1[C@H](O)[C@@H]3O[C@@H]3C(=O)[C@H]1CC2 | 0.513
35 | O=C1C[C@@H](O)[C@@H](O)[C@@H]2[C@@H]3C(=O)N(C[C@@H]4CCCO4)C(=O)[C@@H]3CC[C@@H]12 | 0.852
36 | COc1ccc(O[C@H]2C=C[C@@H](c3ccccc3)O[C@@H]2CON=C2[C@H]3CCn4c(=O)n(-c5ccccc5)c(=O)n4[C@H]3[C@H](O)[C@@H]3O[C@H]23)cc1 | 0.817
